In PubChem BioAssay AID1048 (The Scripps Research Institute Molecular Screening Center, 2008) one finds TR-FRET ratio data, which are given here for 93 compounds.

The campaign covered roughly 99,000 compounds. About 390 (0.39%) were called active. The sample holds actives, similar compounds and a random draw of the others, so the mix is not that of the screen. No stated cut-off is given here; in the data, active means TR-FRET ratio above about 2000; inactive means the rest.

A short description of the assay: TR-FRET detection interference compounds, artefact control for PPARgamma SRC-3 recruitment agonists, biochemical, TR-FRET ratio (AID 1048). Conditions: TR-FRET artefact counter-screen, PPARgamma/SRC-3 format; at 8 µM; active compounds read high. For orientation: Time-resolved FRET reads energy transfer from a long-lived donor to a nearby acceptor.
With `COc1cc(/C=C/C(=O)O)cc(S(=O)(=O)Nc2ccccc2SC)c1OC`, the TR-FRET ratio is 1430 (inactive).

For `COc1ccc(C(=O)NNc2cc(C)nc(NNC(=O)c3ccc(OC)cc3)n2)cc1`, the TR-FRET ratio is 1420 (inactive). The value for `O=C(c1ccccc1Cl)N(Cc1ccccc1F)N1C(=O)CCCC1=O` was 1570 (inactive); that for `CCOc1ccc(N2C(=O)CN(c3cccc4ccccc34)C2=S)cc1` was 1810 (inactive); that for `C/C(CC(=O)N1CCN(C=O)CC1)=N\NC(=O)c1ccc(Br)cc1` was 1640 (inactive). With `O=C(NCc1ccncc1)NC12CC3CC(CC(C3)C1)C2`, the TR-FRET ratio was 1490 (inactive). With `Cc1ccc(Cl)cc1N1CCN(C(=O)c2cccc3c(=O)c(C)c(-c4ccccc4)oc23)CC1`, the TR-FRET ratio is 1350 (inactive).

Take `CCOC(=O)c1c(NC(=O)CSc2cn(CC)c3ccccc23)sc2c1CCC2`: the TR-FRET ratio is 1590 (inactive). Take `S=c1[nH]nc(-c2ccccc2)n1/N=C/c1c[nH]c2ccccc12`: the TR-FRET ratio was 1470 (inactive). As for `O=C(CCC(=O)NNc1nc2ccccc2c2nc(-c3ccccc3)nn12)NCCCN1CCCC1=O`, the TR-FRET ratio is 1570 (inactive).

As for `CN1CCN(c2ccc(S(=O)(=O)N3CCCCC3)cc2NC(=O)Cc2ccccc2F)CC1`, the TR-FRET ratio was 1600 (inactive). Turning to `Cc1cc(OCC(=O)NC2CCN(C)CC2)ccc1[N+](=O)[O-]`, the TR-FRET ratio is 1610 (inactive). In the case of `CCOC(=O)c1sc(NC(=O)COc2ncnc3ccccc23)c(C(=O)OCC)c1C`, the TR-FRET ratio is 1650 (inactive). Consider `CC(=O)c1ccc(S(=O)(=O)Nc2ccc(C(=O)NCC(c3ccccc3)N(C)C)cc2)cc1` (stereo not drawn), for which the TR-FRET ratio was 1580 (inactive). Take `O=C(NNC(=O)c1cc2c(s1)CCCC2)c1ccccc1`: the TR-FRET ratio was 1550 (inactive). The same measure for `Cc1ccc2nsnc2c1NC(=O)c1ccccc1[N+](=O)[O-]`: 1630 (inactive); for `CCC(C(=O)OCC(=O)Nc1ccc(C(=O)Nc2ccc(OC)cc2)cc1)c1ccccc1` (stereo not drawn): 1460 (inactive); for `CCC(C)N(C(=O)COC(=O)C1C(C(=O)OC)=C(C)NC(C)=C1C(=O)OC)C1CCS(=O)(=O)C1` (stereo not drawn): 1620 (inactive). The value for `CN(c1ccccc1)c1nc(N)c([N+](=O)[O-])c(NCc2ccco2)n1` was 1700 (inactive); that for `Cn1c(=O)cc(SCC(=O)N2CCCC2)c2cc(Cl)ccc21` was 3460 (active). Turning to `C/C(N)=C(/C#N)C(=O)COC(=O)CNS(=O)(=O)c1ccc(C)cc1`, the TR-FRET ratio was 1640 (inactive). Consider `CC1COc2ccccc2N1C(=O)c1cccnc1Cl` (stereo not drawn), for which the TR-FRET ratio is 1670 (inactive). Consider `O=S(=O)(NC1CC1)c1ccc2c3c(cccc13)CC2`, for which the TR-FRET ratio was 1560 (inactive). `COc1ccc2c(c1)C(SCC(=O)NCc1ccccc1)CC(C)(C)O2` (stereo not drawn): the TR-FRET ratio was 1590 (inactive). As to `CCOC(=O)C1CCCN(C(=O)/C=C/c2ccc(OC)cc2)C1` (stereo not drawn), the TR-FRET ratio is 1570 (inactive). Consider `Cc1ccccc1-c1n[nH]c(=S)n1/N=C/c1ccc(-c2ccccc2Br)o1`, for which the TR-FRET ratio is 2150 (active). For the compound `Cn1nnnc1NCc1ccc(Cl)c(Cl)c1`, the TR-FRET ratio is 1750 (inactive). The same measure for `COc1cc(CN(C)Cc2nc3cc(C(F)(F)F)ccc3c(=O)[nH]2)ccc1OC(F)F`: 1340 (inactive); for `O=C(N1CCCCC1)N1CCN(C(=O)N2CCCCC2)CC1`: 1530 (inactive). In the case of `CC(C)(C)NC(=O)COC(=O)c1cc(Cl)ccc1[N+](=O)[O-]`, the TR-FRET ratio was 1550 (inactive). For the compound `Cc1ccc2[nH]c(C)c(CCNC(=O)NC3CCCCC3)c2c1`, the TR-FRET ratio is 1590 (inactive). With `CC(C)(C)C1CCC(C(=O)Nc2cccnc2)CC1` (stereo not drawn), the TR-FRET ratio is 1510 (inactive). `Cc1nc(N2CCOCC2)c2c(C)c(C(=O)Nc3ccc(C(F)(F)F)cc3)sc2n1`: the TR-FRET ratio was 1750 (inactive). The same measure for `COc1ccc(CN2CCCC(CNC(=O)c3ccc(F)cc3)C2)cc1OC` (stereo not drawn): 1700 (inactive); for `CC(C)NC(=O)c1ccc(Cl)cc1Cl`: 1730 (inactive); for `C(=N/Nc1cc(N2CCOCC2)nc(N2CCOCC2)n1)/c1ccccc1`: 1290 (inactive). On to `O=C(NCc1ccccn1)c1cc(Br)ccc1Cl`, for which the TR-FRET ratio was 1620 (inactive). With `CSCC(=O)N1CCCC(C(=O)c2cc(F)ccc2F)C1` (stereo not drawn), the TR-FRET ratio was 1400 (inactive). The value for `COc1ccccc1NC(=O)COC(=O)Cc1ccc(S(=O)(=O)N2CCCCC2)s1` was 1680 (inactive).

On to `O=C(Nc1ccc([N+](=O)[O-])cc1)C1CC12CCC2` (stereo not drawn), for which the TR-FRET ratio is 1620 (inactive). Consider `CC(C)(C)NC(=O)CN1CCC(NC(=O)C23CC4CC(CC(C4)C2)C3)CC1`, for which the TR-FRET ratio was 1580 (inactive). For `CCOC(=O)N1CCN(C(=O)Cn2cnc3ccccc3c2=O)CC1`, the TR-FRET ratio was 1650 (inactive). On to `O=C(Cc1ccccc1)NNC(=O)C1CCN(c2ncccn2)CC1`, for which the TR-FRET ratio was 1500 (inactive). Regarding `CN(C)/N=C/c1cn(-c2ccccc2)nc1-c1cccnc1`, the TR-FRET ratio is 1610 (inactive). In the case of `CCc1cc(CNC(=O)CC2C(=O)NCCN2CC2CCCCC2)on1` (stereo not drawn), the TR-FRET ratio is 1630 (inactive).

Regarding `NC(=O)C[C@@H]1NC(=O)CNC(=O)c2cc([N+](=O)[O-])cc(I)c2NCCC(C(N)=O)NC1=O` (stereo partly drawn), the TR-FRET ratio is 1320 (inactive). With `Cc1ccc(S(=O)(=O)N2CCOCC2)cc1NC(=O)CSc1nnc(N)s1`, the TR-FRET ratio is 1740 (inactive). The value for `CCc1cccc(CC)c1NC(=O)COc1ccccc1C(=O)c1cc(C#N)c(=O)n(C2CCCCC2)c1` was 1810 (inactive); that for `COc1cccc(NC(=O)CC(c2ccc(OC(C)C)cc2)c2ccccc2OC)c1` (stereo not drawn) was 1470 (inactive). The value for `CC(C)N(C(=O)Cn1cc(SCC(=O)N2CCCC2)c2ccccc21)C(C)C` was 1440 (inactive). For `Cc1cccc(NC(=O)c2sc(-c3ccccc3)nc2-c2ccc([N+](=O)[O-])cc2)c1`, the TR-FRET ratio is 1630 (inactive). The same measure for `NC1=NC2(CCCCC2)N(c2ccc(F)cc2F)C(N)=N1`: 1410 (inactive). Consider `CCOc1ccc(NC(=O)CSc2nc3ccccc3c(=O)n2Cc2cccs2)cc1`, for which the TR-FRET ratio is 1640 (inactive). On to `CCn1c(=O)cc(SCC(=O)NCCC2=CCCCC2)c2ccccc21`, for which the TR-FRET ratio was 1710 (inactive). Consider `O=C(CCCn1c(=O)c2sccc2n(CC(=O)NCC2CCCO2)c1=O)NCc1ccco1` (stereo not drawn), for which the TR-FRET ratio was 1480 (inactive). For `COc1ccc(C2CC(c3cccs3)=NN2C(=O)COC(=O)c2cc3ccccc3cc2O)cc1OC` (stereo not drawn), the TR-FRET ratio is 1600 (inactive). Regarding `Cc1ccc(-c2nc(-c3cccnc3)sc2CC(=O)Nc2ccc(C)c(Cl)c2)cc1`, the TR-FRET ratio is 3550 (active). Consider `O=C(O)CCN(Cc1ccccc1)S(=O)(=O)c1c(Cl)cccc1Cl`, for which the TR-FRET ratio is 1570 (inactive). For the compound `CCc1ccc(-n2c(SCc3cc(=O)n4cc(Br)ccc4n3)nc3[nH]ncc3c2=O)cc1`, the TR-FRET ratio was 2480 (active). Take `C/C(N)=C(/C#N)C(=O)COC(=O)c1cc(-c2ccccc2)nc2ccc(Br)cc12`: the TR-FRET ratio was 1450 (inactive). As to `CN(Cc1ccccn1)Cc1nc(-c2ccc(Cl)cc2)no1`, the TR-FRET ratio is 1430 (inactive). With `CN(CC(=O)N1CCN(c2ccccc2)CC1)S(=O)(=O)c1cccs1`, the TR-FRET ratio was 1700 (inactive). As to `COc1ccc(-n2c(=S)[nH]c3sc4c(c3c2=O)CCc2ccccc2-4)cc1`, the TR-FRET ratio was 1560 (inactive). Consider `CCN(CC)c1ccc(C(=O)N/N=C(\C)c2cccc(OC)c2)cc1`, for which the TR-FRET ratio is 1500 (inactive). Consider `CC(=O)c1ccc(NC(=S)N(Cc2ccccc2)C(C)C2CC2)cc1` (stereo not drawn), for which the TR-FRET ratio was 1760 (inactive). The same measure for `CC/C(Cc1ccccc1)=N/NC(=O)CCn1nnc2ccccc21`: 1860 (inactive); for `O=c1c2sccc2nc(SCc2cc(=O)n3ccccc3n2)n1-c1ccc(Br)cc1`: 1730 (inactive); for `O=C(CSc1cccc[n+]1[O-])NCCCc1ccccc1`: 1360 (inactive). In the case of `CCn1ccnc1CN(C)Cc1nc(-c2ccc3c(c2)OCO3)no1`, the TR-FRET ratio was 1670 (inactive). Turning to `O=C(NCc1ccc(F)cc1)C(c1ccccc1)N(C(=O)c1csnn1)C1CC1` (stereo not drawn), the TR-FRET ratio is 1460 (inactive). For `O=C(O)Cc1sc(-c2ccc(C(=O)O)cc2)nc1-c1ccccc1`, the TR-FRET ratio was 1690 (inactive).

With `Cc1ccnc(NC(=O)CCC(=O)N(CC(=O)NCCc2ccccc2)Cc2cccs2)c1`, the TR-FRET ratio was 1720 (inactive). For the compound `Cc1nc(N2CCN(c3ccccn3)CC2)c2c(C)c(C(=O)Nc3ccc(F)cc3)sc2n1`, the TR-FRET ratio is 1960 (inactive). Consider `COCc1c(C(=O)OCc2c(C)noc2C)oc2ccccc12`, for which the TR-FRET ratio was 1630 (inactive). With `C=CCn1c(CNC(=O)c2ccco2)nnc1SCC(=O)c1ccc(OC)cc1`, the TR-FRET ratio is 1770 (inactive).

On to `O=C(CSc1ccc(-c2cccs2)nn1)Nc1ccccc1F`, for which the TR-FRET ratio was 1640 (inactive). The same measure for `Cc1ccc(OCC(=O)NNC(=S)NCc2ccccc2)cc1`: 1530 (inactive); for `COCCn1c(=O)[nH]c(=O)c2cc(C(=O)c3cc(OC)ccc3O)cnc21`: 1460 (inactive); for `CCC(=O)Nc1cc(C(F)(F)F)ccc1N1CCCC1`: 1710 (inactive). As for `COc1cc(CNc2ncn[nH]2)ccc1OCc1ccccc1C`, the TR-FRET ratio is 1650 (inactive). `O=C(Nc1c2c(nc3ccccc13)CCCC2)c1ccccc1Br`: the TR-FRET ratio is 1760 (inactive). In the case of `CCOc1ccc(NC(=O)c2cc(C)nc3ccccc23)cc1`, the TR-FRET ratio is 1470 (inactive). Regarding `CCOC(=O)c1c(NC(=S)Nc2ccccc2C)sc2c1CCC2`, the TR-FRET ratio is 1790 (inactive). For the compound `CCN(CC(=O)NCCc1ccccc1)S(=O)(=O)c1ccc(C)cc1`, the TR-FRET ratio is 1520 (inactive). On to `OCCC1CN(Cc2cnc(-c3ccccc3)s2)CCN1CCc1ccccc1` (stereo not drawn), for which the TR-FRET ratio is 1800 (inactive). Take `CN(C)c1ccc(/C=N/Nc2cc(N3CCOCC3)nc(N3CCOCC3)n2)cc1`: the TR-FRET ratio was 2070 (active). The value for `COc1ccc(N2CCN(C(=O)CNS(=O)(=O)c3ccc(C)c(C)c3)CC2)cc1` was 1450 (inactive); that for `CCc1nnc(NC(=O)CSc2nnnn2-c2cccc(C(C)=O)c2)s1` was 1550 (inactive); that for `CC1Cc2ccccc2N1C(=O)CSc1nnc(-c2ccc(S(=O)(=O)N3CCCC3)cc2)n1C` (stereo not drawn) was 1610 (inactive). The value for `COc1cc(COCC(O)CN2CCN(Cc3ccc4c(c3)OCO4)CC2)cc(OC)c1OC` (stereo not drawn) was 1800 (inactive); that for `Cc1cc(C(=O)CC#N)c(C)n1-c1c(C)n(C)n(-c2ccccc2)c1=O` was 1450 (inactive); that for `O=C(C1CCN(C2CCN(Cc3cccc4c3OCO4)CC2)CC1)N1CCOCC1` was 1420 (inactive). The same measure for `Cc1nc(N2CCC(C)CC2)c2c(C)c(C(=O)Nc3cc(F)ccc3C)sc2n1`: 2360 (active).
